In PubChem BioAssay (NCI):
About 79,000 compounds went through this panel and 15% of them were active in at least one assay; those are over-represented in the sample as a whole. Calls of active or inactive are those of the source. Cut-off read from the data, not from the text of the source: active = growth inhibition above about 70%; inactive = the rest.

Assay: NCI Yeast Anticancer Drug Screen. Data for the mlh1 strain (AID 171);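 note: 0% = growth of vehicle-treated control cultures of the same strain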
Conditions: S. cerevisiae mlh1 strain growth inhibition, stronger effect = higher value
Procedure: Growth inhibition of yeast strains with defined genetic alterations is measured as a screen for potential anti-cancer activity. Selected strains with alterations in DNA damage repair or cell cycle control were exposed to compounds and growth inhibition was measured relative to vehicle treated controls. The strain used in this assay is mlh1

Measured: growth inhibition

O=C(N/N=C\c1c(Cl)cccc1Cl)N/N=C/c1c(Cl)cccc1Cl
inactive: at 1.2 µM -13% | at 3.7 µM -7% | at 11.0 µM -3% | at 33.0 µM -9% | at 100.0 µM -8%

O=c1[nH]c2ccccc2c2nc3ccccc3n12
inactive: at 1.2 µM -40% | at 3.7 µM -22% | at 11.0 µM -14% | at 33.0 µM 38% | at 100.0 µM 37%

Cc1cccc2c1N=C(C(F)(F)F)CC2=O
inactive: at 1.2 µM -1% | at 3.7 µM 2% | at 11.0 µM 1% | at 33.0 µM 8% | at 100.0 µM 38%

Clc1cc(-c2ccccc2)nc2ccccc12
inactive: at 1.2 µM 20% | at 3.7 µM 27% | at 11.0 µM 24% | at 33.0 µM 61%
active: at 100.0 µM 95%

Clc1c(Cl)c(Cl)c2c(nnn2C2CCCO2)c1Cl (stereo not given)
inactive: at 1.2 µM -5% | at 3.7 µM -2% | at 11.0 µM 4% | at 33.0 µM 30%
active: at 100.0 µM 85%

CCCCC(CC)C(=O)Oc1ccc(C(=O)c2ccccc2)c(O)c1 (stereo not given)
inactive: at 1.2 µM -9% | at 3.7 µM -10% | at 11.0 µM 3% | at 33.0 µM 55%
active: at 100.0 µM 97%

Cc1cc(OCc2ccccc2)ccc1[N+](=O)[O-]
active: at 100.0 µM 82%
inactive: at 1.2 µM 21% | at 3.7 µM 15% | at 11.0 µM 3% | at 33.0 µM 16%

CN(C)CC1CCCc2ccccc2C1=O (stereo not given)
inactive: at 1.2 µM 23% | at 3.7 µM 28% | at 11.0 µM 29%
active: at 33.0 µM 76% | at 100.0 µM 95%
